Compounds without any hit were thinned out: in the full panel of roughly 83,000, 20% have a hit.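 Single-dose data. Exposure time 48 hours. Values below 10 considered active.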 The source made the active and inactive calls.
How the values were obtained:
Assay in all cases: NCI-60 one-dose screen, 48 h (100 = growth as untreated, 0 = no growth, -100 = all killed)
Conditions in all cases: 10 µM unless noted
[1] = test system: SR leukemia
[2] = test system: RPMI-8226 leukemia
[3] = test system: OVCAR-8 ovarian
[4] = test system: OVCAR-5 ovarian
[5] = test system: OVCAR-4 ovarian
[6] = test system: IGROV1 ovarian
[7] = test system: OVCAR-3 ovarian
[8] = test system: HS 578T breast
[9] = test system: NCI/ADR-RES ovarian
[10] = test system: SK-OV-3 ovarian

Measured: growth

CCSc1cnnc2ccccc12
inactive: [1] 94.2% | [2] 111% | [3] 104% | [4] 103% | [5] 103% | [6] 128% | [7] 121% | [8] 117% | [9] 104%

Cc1ccc(C(CN(C)C)C(=O)c2ccccc2)cc1 (stereo unspecified)
active: [1] -29.2% | [2] -41% | [7] -8.33%
inactive: [3] 14.5% | [4] 65.9% | [5] 33.2% | [6] 88.9% | [8] 83.5% | [9] 49.7%

O=C(Nc1cccc(Cl)c1)Nc1ccccc1Cl
inactive: [1] 82.1% | [2] 55.9% | [3] 87.3% | [4] 115% | [10] 101% | [6] 85.9% | [7] 78.4% | [8] 90.7% | [9] 80.6%

CC1CCN(CCCCCOc2ccc3oc4ccc(Cl)cc4c(=O)c3c2)CC1
inactive: [1] 14.9% | [2] 35.4% | [3] 59.7% | [4] 72.9% | [10] 84.3% | [6] 70.4% | [7] 74.6% | [8] 86.5% | [9] 71.6%

CCOC(=O)C1=C(C)NC(=S)NC1c1ccccc1 (stereo unspecified)
inactive: [1] 94.3% | [2] 112% | [3] 103% | [4] 101% | [10] 114% | [6] 97.4% | [7] 110% | [8] 98.9% | [9] 109%

CC(C)N(C(=S)SSC(=S)N(C(C)C)C(C)C)C(C)C
inactive: [1] 105% | [2] 87.2% | [3] 111% | [4] 107% | [5] 78.7% | [6] 92.2% | [7] 108% | [8] 106% | [9] 104%

C[N+](C)(C)CC(=O)N/N=C\c1ccco1
inactive: [1] 81.2% | [2] 103% | [3] 102% | [4] 97% | [10] 103% | [6] 104% | [7] 114% | [8] 99.4% | [9] 111%

CC(=O)Nc1c(Br)cc2c(c1Br)Cc1cc(Br)ccc1-2
active: [8] -7.93%
inactive: [1] 54.4% | [2] 83% | [3] 68.7% | [4] 108% | [10] 85.7% | [6] 45% | [7] 87% | [9] 76.1%

COc1ccc2nc3cc(Cl)ccc3c(NC(=O)CSc3ccc(Cl)cc3)c2c1
active: [1] -10.1% | [2] -41.4% | [3] -63.8% | [4] -87.2% | [10] -94.2% | [6] -91.5% | [7] -96.4% | [8] -43.2% | [9] -65%

Cc1ccc(NC(=O)c2sc3nc4c(cc3c2N)C(=O)CCC4)cc1Cl
inactive: [1] 105% | [2] 105% | [3] 103% | [4] 101% | [10] 114% | [6] 106% | [7] 113% | [8] 113% | [9] 104%

CCCCCCCCN=C(NCCCCCCCC)SCc1cccc2ccccc12
active: [1] -34.6% | [2] -42.1% | [3] -92.5% | [4] -84.2% | [10] -96.3% | [6] -55.5% | [7] -97.9% | [8] -55.3%

NC(=O)c1ccc[n+](Cc2ccccc2)c1
inactive: [1] 109% | [2] 89.9% | [3] 103% | [4] 96.2% | [10] 113% | [6] 111% | [7] 107% | [8] 98.5%

CCCCCCCCCCCCNC(=O)N[C@H](C(=O)N[C@H]1/C=C/OCCNC(=O)/C=C/[C@H](C(C)C)NC1=O)C(C)C
inactive: [1] 29% | [2] 60.3% | [3] 96% | [4] 36.1% | [10] 106% | [6] 45.2% | [7] 24.1% | [8] 74.2% | [9] 101%

C=C1C(=O)O[C@H]2[C@H]1CC/C(COC(=O)NCc1cccc(OC)c1)=C\CC[C@@]1(C)O[C@@H]21
inactive: [3] 46.1% | [4] 66.6% | [10] 71.6% | [6] 32.8% | [8] 75.7% | [9] 57.3%
active: [1] 8.59% | [2] -23.1% | [7] -7.55%

CCOc1cc(/C=N\NC(=O)C[N+](C)(C)C)ccc1O
inactive: [1] 14.3% | [2] 94% | [3] 113% | [4] 101% | [10] 105% | [6] 118% | [7] 116% | [8] 117% | [9] 103%

Cc1ccsc1C(=O)CC(=O)C(F)(F)C(F)(F)C(F)(F)F
inactive: [1] 108% | [2] 101% | [3] 102% | [4] 97.4% | [5] 98.6% | [6] 114% | [7] 110% | [8] 110% | [9] 107%

COc1cnc2c(c1)C(=O)c1c-2n(CCCN2CCCC2)c(=O)c2cc(Cl)ccc12
inactive: [2] 20.3% | [3] 26.1% | [4] 64.8% | [10] 19.6% | [6] 39.4% | [7] 55% | [8] 49.1% | [9] 35.1%
active: [1] -42.9%

CCOC(=O)Cn1c(-c2nonc2NC(=O)c2ccccc2F)nc2ccccc21
inactive: [1] 10.8% | [2] 40.6% | [3] 38.8% | [4] 75% | [5] 90.8% | [6] 46.3% | [7] 56.7% | [8] 73.1% | [9] 55.7%

COc1cccc(/C(C)=N/NC(=O)CSc2nc3ccccc3c(=O)n2CCc2ccc(S(N)(=O)=O)cc2)c1
active: [1] -1.96% | [2] 4.78% | [3] 7.61% | [5] -7.35%
inactive: [4] 73.2% | [6] 77.1% | [7] 20% | [8] 29.8% | [9] 74.7%

COc1cc([N+](=O)[O-])cc(OC)c1OC
inactive: [1] 102% | [2] 96% | [3] 109% | [4] 129% | [10] 118% | [6] 100% | [7] 108% | [8] 107% | [9] 114%

Cc1cc([N+](=O)[O-])c(C)cc1N
inactive: [1] 90.9% | [2] 96.5% | [3] 102% | [4] 116% | [10] 111% | [6] 96.9% | [7] 104% | [8] 107% | [9] 106%

Cc1ccc(Nc2cccc3ccccc23)cc1
inactive: [1] 62.1% | [2] 76.5% | [3] 96.2% | [4] 93.2% | [10] 101% | [6] 73.2% | [7] 89.1% | [8] 83.4% | [9] 78.1%

C=C(C)[C@@H]1CC[C@]2(C(=O)NC(COC(=O)C(Cl)Cl)(COC(=O)C(Cl)Cl)COC(=O)C(Cl)Cl)CC[C@]3(C)[C@H](CC[C@@H]4[C@@]5(C)CC[C@H](OC(C)=O)C(C)(C)[C@@H]5CC[C@]43C)[C@@H]12
inactive: [1] 20.4% | [3] 73.6% | [4] 80.7% | [10] 82.1% | [6] 84.3% | [7] 57.5% | [8] 71.5% | [9] 71%
active: [2] 2.68%

NS(=O)(=O)c1ccc(CCn2c(SCC(=O)N/N=C/c3cccnc3)nc3ccccc3c2=O)cc1
inactive: [1] 65.3% | [2] 49.7% | [3] 75.1% | [4] 108% | [10] 115% | [6] 104% | [7] 84.7% | [8] 82.7% | [9] 105%

Cc1ccc(OC2=C(C#N)C(=N)N3C(=NN2)Sc2c(C)ccc(C)c23)cc1
inactive: [1] 98.2% | [2] 105% | [3] 104% | [4] 128% | [10] 96.2% | [6] 87.7% | [7] 117% | [8] 107% | [9] 101%

COc1ccc(NC(=O)c2sc3c(=O)[nH]c(C(F)(F)F)nc3c2C)cc1
inactive: [1] 106% | [2] 95% | [3] 100% | [4] 116% | [10] 98.5% | [6] 90% | [7] 112% | [8] 104% | [9] 102%

COc1ccc(C2c3cccn3-c3ccccc3N2C(C)=O)cc1 (stereo unspecified)
inactive: [1] 74% | [2] 85.5% | [3] 125% | [4] 99.3% | [5] 126% | [6] 74.3% | [7] 95.3% | [9] 91.2%

NC(=O)N/N=C\c1ccc([N+](=O)[O-])o1
inactive: [1] 96.1% | [2] 86% | [3] 97.6% | [4] 103% | [10] 114% | [6] 105% | [7] 109% | [8] 79.2% | [9] 95.1%

O=C1C(Cl)=C(Nc2cccc3ccccc23)C(=O)c2ccccc21
inactive: [1] 51% | [2] 17.8% | [3] 71.5% | [5] 58.6% | [10] 99.1% | [6] 58.8% | [7] 39% | [8] 87.9% | [9] 81.2%

ClC1=NC(Cl)C(Cl)=N/C1=N\c1ncn[nH]1 (stereo unspecified)
active: [1] -60.4% | [2] -8.16% | [3] -1.21% | [6] -50.2% | [7] -82.2%
inactive: [4] 85% | [10] 66.3% | [9] 91.9%

From PubChem BioAssay (NCI)
